Source: PubChem BioAssay (Center for Chemical Genomics, University of Michigan)
The entries come from a sample that favours hits as a whole.
Dicer processing = blocks human Dicer maturation of pre-miR-21 | z-score at 25 µM | 6% of 47,000 active | cat-ELCCA pre-miR-21 Dicer processing, chemiluminescence; hits give high values; in the data active = z-score above about 3, passing the limit was not always enough;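 note: plate controls were vehicle for no effect and no enzyme for full effect; higher signal means more uncleaved substrate so more Dicer inhibition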
Numbers without * were called inactive.

SMILES	Dicer processing
S=C(NCc1csc2ccccc12)NCC1CC1	4*
CC(C)c1ccc(-c2csc(NC(=O)C3C4CCC(C4)C3C(=O)O)n2)cc1 (configuration not stated)	1.8
CCOC(=O)C1=C(C(=O)OCC)SC(=C2C(=S)C(C)(C)Nc3ccc(C)cc32)S1	1.7
CC[C@H](C)[C@H](NC(=O)OCC1c2ccccc2-c2ccccc21)C(=O)O	0.52
Cc1[nH]nc2c1C1=C(C(=O)CC(C)(C)C1)C(c1ccc(N(C)C)cc1)N2 (configuration not stated)	2.2
O=C1CC(c2ccccc2)CC2=C1C(c1cc3c(cc1Br)OCO3)Nc1ccccc1N2 (configuration not stated)	3.3
CCCCCn1c(SCC(=O)Nc2ccc(Cl)cc2)n[nH]c1=O	-0.47
c1ccc(-c2nc3c4ccccc4ccn3c2CN2CCOCC2)cc1	-0.15
Cc1ccc(/C=C/c2nn3c(-c4ccco4)nnc3s2)cc1	3.2*
O=C(CC1(O)C(=O)N(CCc2ccccc2)c2ccc(Br)cc21)c1ccncc1 (configuration not stated)	3.6*
COC(=O)c1coc(=O)c2ccccc12	1.1
CCOC(=O)C1=NN(c2ccc(Cl)cc2)/C(=C2\C(=O)NN=C2c2ccccc2)S1	-5.3
O=c1[nH]c2ccccc2c(O)c1-c1ccccc1	0.27
CC1(C)CC(=O)C=C(Nc2ccc(F)cc2)C1	1.4
CC(C)C(=O)Oc1ccc2c(=O)c(Oc3ccc(C(C)(C)C)cc3)coc2c1	10
Cc1ccc(NS(=O)(=O)c2ccc(Cl)cc2)c(N)c1	2.8
CCCS/C(Nc1cccc(OC)c1)=C(/C#N)S(=O)(=O)c1ccc(Cl)cc1	-0.78
O=C(NC(=S)Nc1ccccc1Cl)c1ccc(F)cc1F	10*
CNC(=S)N/N=C/c1cccc2ccccc12	1.2
Clc1ccc(OCc2nc3ccccc3s2)cc1	-0.19
COC(=O)C1=C(C)NC2=C(C(=O)CC(c3ccccc3)C2)C1c1cccnc1 (configuration not stated)	0.96
CC(=O)Nc1ccc(S(=O)(=O)NC2C(C)(C)C3CC[C@]2(C)C3)cc1 (some centres not stated)	-2.3
COC(=O)c1sc(N2C(=O)C(O)=C(C(=O)c3cccs3)C2c2ccc(Cl)cc2)nc1C (configuration not stated)	3.8*
CCn1cc(C(=O)NNC(C)=O)c(=O)c2cc(C(F)(F)F)ccc21	0.8
O=[N+]([O-])c1ccc(Oc2ccc(Cl)cc2Cl)cc1C(F)(F)F	0.22
SMILES	Dicer processing
CCCc1cnc(N2CCN(S(=O)(=O)c3ccc(CNC(=O)c4ccccc4)s3)CC2)nc1	1.2
CCOC(=O)C1=C(C)N2CCN=C2S1	0.91
CC(C)CC(NC(=O)Cc1ccsc1)C(=O)NN (configuration not stated)	-2.8
O=C(Nc1csc(C(F)(F)F)c1-c1ccccc1)c1ccco1	4.4*
CCn1nc(C)cc1-c1n[nH]c(=S)o1	0.96
O=S(=O)(NCc1ccccc1)c1cccc(S(=O)(=O)c2ccc(Cl)cc2)c1	0.61
CNC(=O)NC(=O)Cn1nc2n(c1=O)-c1ccccc1SC2	0.34
O=C(Nc1ccc2oc(-c3ccccc3F)nc2c1)c1ccc([N+](=O)[O-])o1	32
O=C(NCC(c1ccccc1)c1c[nH]c2ccccc12)C(F)(F)F (configuration not stated)	-0.74
Cc1ccc(N2C(=O)CC(N3CCN(c4ncccn4)CC3)C2=O)cc1Cl (configuration not stated)	0.28
O=C(Cn1c(=O)sc2ccccc21)OCc1ccccc1	-0.01
CN1NC(c2ccc(Cl)cc2)/C(=N\OC(=O)c2ccc(C(C)(C)C)s2)SC1=S (configuration not stated)	1.8
Cn1c(=O)c2c(nc(Cl)n2Cc2cccc(Cl)c2)n(C)c1=O	0
COc1ccccc1-c1n[nH]c(=S)o1	3.7*
O=C(Nc1nccs1)c1cc2ccccc2o1	-3.5
CCc1ccc2[nH]c3nc(SCC(=O)O)nnc3c2c1	1.1
Cc1cc(C(F)(F)F)c2c(C)nn(-c3ccc(C)c(C)c3)c2n1	-1.1
Nc1ccc(N2CCN(c3ccc(C(F)(F)F)cn3)CC2)nc1	0.44
N/C(=N\OC(=O)c1cnn(-c2ccc(Cl)cc2)c1C(F)(F)F)c1ccc(C(F)(F)F)cc1	-2.2
O=C(O)CSc1nc2cccnc2s1	-0.54
c1ccc2c(C3Nc4cccc5cccc(c45)N3)cccc2c1	4.4*
COc1cccc(OC)c1C(=O)Oc1ccc2c(=O)c(-c3ccccc3Cl)coc2c1	-2
Cc1ccccc1NC(=O)N(Cc1cccs1)C(=O)CC#N	3.7*
CCOc1ccc(S(=O)(=O)Nc2cc(C)ccn2)c(C)c1C	0.29
CN(C)C(=O)c1c(NC(=O)c2ccccc2)sc2c1CCCC2	-0.15
SMILES	Dicer processing
COc1ccccc1N1CCN(c2nnc(C)c3ccccc23)CC1	-0.71
CCCCCOC(=O)Cn1c(=O)oc2ccc(C)cc21	1
COc1cccc(-c2nc(-c3ccccc3)no2)c1OC	-0.58
Cc1nc(N2CCN(c3ccccc3F)CC2)nc2c1C(=O)CCC2	-0.32
CC1=CC(C)C2(CO)COC(c3ccc(O)cc3)C1C2C (configuration not stated)	3.9*
C=CCOc1cccc(C2c3c(oc4ccccc4c3=O)C(=O)N2Cc2ccc3c(c2)OCO3)c1 (configuration not stated)	2.1
Cc1oc2cc(O)ccc2c(=O)c1-c1ccc2c(c1)OCCO2	5.5*
Cc1cc(Br)c(NC(=S)NN)c(Br)c1	2.6
O=C(c1ccccc1Br)N(Cc1cccs1)C1CCS(=O)(=O)C1 (configuration not stated)	3.9*
O=C(O)CCSc1ccc2ccccc2c1	-0.85
Cc1cc(C)cc(NC(=O)C2Sc3nnc(C)n3NC2c2ccc(Cl)cc2)c1 (configuration not stated)	-0.77
Clc1ccc(Oc2ccccc2-n2nncc2-c2ccccc2)c(Cl)c1	-0.27
CCOc1ccc(C(c2c[nH]c3ccccc23)c2c[nH]c3ccccc23)cc1	3.4*
COC(=O)C1C(=O)NC(SCc2cccc3ccccc23)=C(C#N)C1c1ccccc1C (configuration not stated)	-1
CNC(=O)C(CC(C)C)NC(=O)OC(C)(C)C (configuration not stated)	-0.45
O=C(COc1ccccc1)N(Cc1cccs1)C1CCS(=O)(=O)C1 (configuration not stated)	3.1*
O=C(Nc1cnc2sccn2c1=O)c1ccc(Cl)cc1	-0.16
CCOC(=O)CC(=O)CSc1nnc(NC(=O)c2ccc(C)cc2)s1	-1.4
CCOC(=O)C1=NOC2C(=O)N(c3ccc(Cl)cc3)C(=O)C12 (configuration not stated)	3.7*
O=C(Nc1ccc(N2C(=O)c3cccnc3C2=O)cc1)c1ccco1	-1.3
CCCN1C(=O)C2(/C(=C(/O)c3ccc(F)cc3)C(=O)C(=O)N2CCCOC)c2ccccc21 (configuration not stated)	3.6*
O=S(=O)(c1ccc(Cl)cc1)c1nc(-c2cccs2)oc1N1CCOCC1	-1.2
CC(C)c1ccc(Nc2nnns2)cc1	6.8*
Cc1ccc(S(=O)(=O)Nc2ccc(-c3cn4cccc(C)c4n3)cc2)cc1	1.7
CCOC(=O)C(=O)c1csc(NC(=O)c2ccco2)n1	0
Cc1csc(NN=C2CCCCC2)n1	-0.29
O=C(NCCc1ccccc1)c1cnn2c1NC(c1ccc(Br)cc1)CC2C(F)(F)F (configuration not stated)	-0.32
CCc1ccnc(NS(=O)(=O)c2ccc3c(c2)OCCCO3)c1	-1.5
